PLCb3 inh = inhibitors of human phospholipase C beta3 | Q01970 | Purified PLC-beta3, fluorogenic substrate, fluorescence | inhibition, % at 12.2 µM | actives 0.18% (n = 370,000); in the data active = inhibition above about 11%;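 note: 0% = median of compound wells on plate and 100% = full blocker control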
Target sequence (Q01970 whole entry, looked up): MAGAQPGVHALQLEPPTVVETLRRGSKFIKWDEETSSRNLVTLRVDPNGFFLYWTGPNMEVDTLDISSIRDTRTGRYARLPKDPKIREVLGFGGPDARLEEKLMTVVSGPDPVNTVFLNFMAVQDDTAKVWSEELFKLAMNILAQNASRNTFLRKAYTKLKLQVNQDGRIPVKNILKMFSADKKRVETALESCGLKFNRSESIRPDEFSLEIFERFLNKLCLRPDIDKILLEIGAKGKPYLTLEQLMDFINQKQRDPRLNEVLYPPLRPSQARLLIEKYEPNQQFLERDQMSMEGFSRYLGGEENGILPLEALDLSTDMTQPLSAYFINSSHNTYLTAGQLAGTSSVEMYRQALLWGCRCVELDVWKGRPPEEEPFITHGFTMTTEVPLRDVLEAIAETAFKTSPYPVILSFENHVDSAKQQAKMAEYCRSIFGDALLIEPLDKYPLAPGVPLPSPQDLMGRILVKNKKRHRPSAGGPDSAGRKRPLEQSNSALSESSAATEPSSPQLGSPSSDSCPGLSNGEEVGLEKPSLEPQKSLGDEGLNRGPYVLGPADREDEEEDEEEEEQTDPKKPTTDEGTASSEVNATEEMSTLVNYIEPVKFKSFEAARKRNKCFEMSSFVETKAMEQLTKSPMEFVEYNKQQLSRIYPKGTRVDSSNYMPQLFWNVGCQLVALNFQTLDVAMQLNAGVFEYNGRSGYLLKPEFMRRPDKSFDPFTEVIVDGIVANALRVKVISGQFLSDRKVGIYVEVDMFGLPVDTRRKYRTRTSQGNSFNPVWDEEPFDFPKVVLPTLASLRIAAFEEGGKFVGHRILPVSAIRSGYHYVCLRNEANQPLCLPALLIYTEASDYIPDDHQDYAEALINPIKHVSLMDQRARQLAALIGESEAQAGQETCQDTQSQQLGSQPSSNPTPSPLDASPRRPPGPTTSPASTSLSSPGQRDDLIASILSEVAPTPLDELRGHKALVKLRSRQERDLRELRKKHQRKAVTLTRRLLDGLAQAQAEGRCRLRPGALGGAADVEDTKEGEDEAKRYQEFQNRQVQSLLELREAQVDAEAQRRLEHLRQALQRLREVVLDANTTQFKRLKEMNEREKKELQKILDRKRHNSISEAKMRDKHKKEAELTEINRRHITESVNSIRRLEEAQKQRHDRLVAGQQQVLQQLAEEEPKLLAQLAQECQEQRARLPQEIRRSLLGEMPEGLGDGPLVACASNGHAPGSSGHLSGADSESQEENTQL
ADAM17 inh = ADAM17 inhibition, QFRET primary screen; recombinant ADAM17, EDANS/DABCYL FRET peptide cleavage; inhibition, % at 6.95 µM; actives 0.83% (n = 370,000); AID 720648;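 active = inhibition above the mean of compounds lying between control limits plus 3 SD, set per campaign, cut at about 8.5% in these data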;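 note: 0% = DMSO-only wells as the low control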
proKLK7 act = activates the human kallikrein-7 zymogen; purified proKLK7, EDANS-DABCYL substrate fluorescence; 100% is mature enzyme control, 0% vehicle; actives 0.9% (n = 370,000); activation, % at 7 µM; P49862;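 active = activation above the mean of all tested compounds plus 3 SD, computed per campaign excluding outliers beyond control limits, cut at about 13% in these data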
sPLA2-III inh = Blocks human group III sPLA2 activity; QFRET BODIPY PC-A2 liposome hydrolysis, fluorescence; inhibition, % at 12.2 µM; actives 0.56% (n = 370,000); AID 743126;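 active = inhibition above mean plus 3 SD of compounds lying within the high and low control bounds, cut at about 19% in these data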;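 note: 0% = median of test compound wells and 100% = no enzyme DMSO wells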
ADAM10 inh = inhibits human ADAM10 | O14672 | recombinant ADAM10, EDANS/DABCYL FRET peptide cleavage, 3 h | inhibition, % at 7 µM | actives 0.62% (n = 370,000) | AID 720582;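 active = inhibition above a per-campaign cutoff equal to the mean of compounds falling between control-based bounds plus 3 SD, cut at about 20% in these data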;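 note: 0% = DMSO wells while the 100% control is not disclosed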
PLCg1 inh = PLC-gamma1 (human) inhibition, primary screen; P19174; purified PLC-gamma1, fluorogenic substrate, fluorescence; inhibition, % at 12.2 µM; actives 0.84% (n = 370,000); AID 720700; in the data active = inhibition above about 9.5%
proKLK7 act conf = proKLK7 activation, confirmation. purified proKLK7, EDANS-DABCYL substrate fluorescence; scaled: vehicle 0, mature enzyme 100. activation, % at 7 µM. shares compounds with proKLK7 act. actives 68% (n = 3,200). AID 686949;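 active = activation, as change over the incubation, above the mean of all tested compounds plus 3 SD, cut at about 13% in these data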
EDANS-DABCYL int = optically interferes with EDANS-DABCYL signal, flagging KLK7 hits | activation, % at 7 µM | shares compounds with proKLK7 act | actives 80% (n = 3,200) | EDANS-DABCYL substrate fluorescence interference, no enzyme, 4 h; solvent 0%, active enzyme control 100% | AID 686952;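 active = activation above the all-compound mean plus 3 SD, ignoring values outside control-based bounds, cut at about 4.8% in these data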;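 note: value is the 4 h activation minus the activation read at time zero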
Numbers without * were called inactive. Sampled rows, rich in hits. Any-hit rate of the full collection: about 3.4%.

How did O=C(NCc1ccco1)c1cc(-c2ccccc2)nn1CC1CC(c2cccnc2)=NO1 (stereo not drawn) do in these assays?
PLCb3 inh: 0; ADAM17 inh: -2; proKLK7 act: 0; sPLA2-III inh: 1; ADAM10 inh: 2; PLCg1 inh: -1

Results for CCCCc1cc(=O)oc2c3c(cc(OCC(=O)NCCCO)c12)OC(C)(C)CC3 ?
PLCb3 inh: inactive; ADAM17 inh: inactive; proKLK7 act: 24*; sPLA2-III inh: -6; ADAM10 inh: inactive; PLCg1 inh: inactive; proKLK7 act conf: -33; EDANS-DABCYL int: -34

Results for Cc1cc(=O)oc2c3c(cc(OCC(=O)N4CCC[C@H]4C(=O)O)c12)OC(C)(C)CC3 ?
PLCb3 inh: inactive; ADAM17 inh: inactive; proKLK7 act: 35*; sPLA2-III inh: 6; ADAM10 inh: inactive; PLCg1 inh: inactive; proKLK7 act conf: 66*; EDANS-DABCYL int: 64*

Results for COc1ccc(S[C@]2(C(=O)N3CCCC3)CC(=O)N(C(=O)CCc3ccccc3)[C@@H]2c2ccc(OC)cc2)cc1 ?
PLCb3 inh: 0; ADAM17 inh: 2; proKLK7 act: 0; sPLA2-III inh: -4; ADAM10 inh: 6; PLCg1 inh: 0

Results for CCC1OC23CCCCC2C(C#N)(C(=N)O3)C1(C#N)C#N (stereo not drawn) ?
PLCb3 inh: -343; ADAM17 inh: -411; proKLK7 act: 14*; sPLA2-III inh: -5; ADAM10 inh: inactive; PLCg1 inh: -294; proKLK7 act conf: 68*; EDANS-DABCYL int: 62*

What do the screens show for `COC(=O)c1ccc(/C=N/N2CCN(Cc3ccccc3Cl)CC2)cc1`?
PLCb3 inh: -3; ADAM17 inh: 0; proKLK7 act: 0; sPLA2-III inh: -1; ADAM10 inh: 1; PLCg1 inh: -1

How did CCOC(=O)c1cccc(NC(=O)CN(c2ccc(OC)cc2)S(=O)(=O)c2c(C)noc2C)c1 do in these assays?
PLCb3 inh: 4; ADAM17 inh: 4; proKLK7 act: 0; sPLA2-III inh: -34; ADAM10 inh: 11; PLCg1 inh: 2

What do the screens show for `CCN1C(=O)/C(=C2\SC(=S)N(CCCOC)C2=O)c2ccccc21`?
PLCb3 inh: 4; ADAM17 inh: -7; proKLK7 act: 20*; sPLA2-III inh: 5; ADAM10 inh: -4; PLCg1 inh: 0; proKLK7 act conf: 1; EDANS-DABCYL int: 1

What do the screens show for `CCNC(=O)Nc1ccc2c(c1)c(=O)n(C)n2CC=C(C)C`?
PLCb3 inh: inactive; ADAM17 inh: inactive; proKLK7 act: 40*; sPLA2-III inh: 15; ADAM10 inh: inactive; PLCg1 inh: inactive; proKLK7 act conf: 33*; EDANS-DABCYL int: 31*

What do the screens show for `CC[C@]12c3[nH]c4cc(-c5ccco5)ccc4c3CCN1C(=O)[C@@H](CC(=O)NCc1ccc(OC)c(OC)c1)C[C@@H]2C(=O)N1CCN(C(=O)c2ccco2)CC1`?
PLCb3 inh: -355; ADAM17 inh: -74; proKLK7 act: 122*; sPLA2-III inh: -16; ADAM10 inh: -263; PLCg1 inh: -241; proKLK7 act conf: 63*; EDANS-DABCYL int: 74*

How did O=C1N(Cc2cccnc2)C[C@@H]2C[C@@H](c3ccc4nsnc4c3)N3CCC[C@@]123 do in these assays?
PLCb3 inh: -8; ADAM17 inh: -7; proKLK7 act: 0; sPLA2-III inh: 2; ADAM10 inh: -7; PLCg1 inh: -7

How did COC(=O)[C@]12C[C@H](CC(=O)NCc3cccc4ccccc34)C(=O)N(Cc3cccc4ccccc34)C1=C[C@H](C(C)C)O[C@@H]2C1CC1 do in these assays?
PLCb3 inh: -1; ADAM17 inh: 7; proKLK7 act: -1; sPLA2-III inh: -11; ADAM10 inh: 13; PLCg1 inh: 3

What do the screens show for `CS(=O)(=O)Nc1ccc(C(=O)Nc2ccc3ccccc3c2)cc1`?
PLCb3 inh: -15; ADAM17 inh: -23; proKLK7 act: 13*; sPLA2-III inh: -17; ADAM10 inh: -35; PLCg1 inh: -7; proKLK7 act conf: 1; EDANS-DABCYL int: 1

Results for CCOC(=O)C1CCN(C(c2cc3c(C)ccc(C)c3[nH]c2=O)c2nnnn2C2CCCCC2)CC1 (stereo not drawn) ?
PLCb3 inh: -54; ADAM17 inh: -22; proKLK7 act: 27*; sPLA2-III inh: -2; ADAM10 inh: -63; PLCg1 inh: -42; proKLK7 act conf: 1; EDANS-DABCYL int: 0

Results for CCC(C)c1ccc(C(C)NC(=S)NCc2ccc(F)cc2)cc1 (stereo not drawn) ?
PLCb3 inh: -7; ADAM17 inh: 6; proKLK7 act: 0; sPLA2-III inh: 4; ADAM10 inh: 4; PLCg1 inh: -3

How did Cc1cc(=O)n2[nH]c(SCc3ccccc3)nc2n1 do in these assays?
PLCb3 inh: 2; ADAM17 inh: 0; proKLK7 act: -1; sPLA2-III inh: 1; ADAM10 inh: -9; PLCg1 inh: 2

Results for CC1=C(C(=O)Nc2ccc(F)cc2)C(c2ccncc2)C2=C(CCCC2=O)N1 (stereo not drawn) ?
PLCb3 inh: -125; ADAM17 inh: -47; proKLK7 act: 4; sPLA2-III inh: 4; ADAM10 inh: -198; PLCg1 inh: -86

What do the screens show for `C[C@]12c3[nH]c4cc(-c5ccco5)ccc4c3CCN1C(=O)[C@@H](CC(=O)NCCc1ccccn1)C[C@@H]2C(=O)N1CCOCC1`?
PLCb3 inh: inactive; ADAM17 inh: -173; proKLK7 act: 113*; sPLA2-III inh: 4; ADAM10 inh: inactive; PLCg1 inh: inactive; proKLK7 act conf: 52*; EDANS-DABCYL int: 68*

Results for c1csc(C2Nc3ccccc3-c3nc4ccccc4n32)c1 (stereo not drawn) ?
PLCb3 inh: inactive; ADAM17 inh: inactive; proKLK7 act: 90*; sPLA2-III inh: -9; ADAM10 inh: inactive; PLCg1 inh: inactive; proKLK7 act conf: 30*; EDANS-DABCYL int: 27*

How did CCc1c(C2(O)CCCCC2)[nH]c2cnccc12 do in these assays?
PLCb3 inh: -487; ADAM17 inh: -286; proKLK7 act: 70*; sPLA2-III inh: -21; ADAM10 inh: inactive; PLCg1 inh: -279; proKLK7 act conf: 12; EDANS-DABCYL int: 16*

How did CC(C)CNS(=O)(=O)c1ccc(CCC(=O)N2CCN(Cc3ccc4c(c3)OCO4)CC2)cc1 do in these assays?
PLCb3 inh: 7; ADAM17 inh: 0; proKLK7 act: 0; sPLA2-III inh: -18; ADAM10 inh: 6; PLCg1 inh: 4

Results for CCCn1c(Oc2ccccc2)nc2c1c(=O)n(C)c(=O)n2C ?
PLCb3 inh: -3; ADAM17 inh: -5; proKLK7 act: 0; sPLA2-III inh: -4; ADAM10 inh: -10; PLCg1 inh: -1
